Source: PubChem BioAssay (National Center for Advancing Translational Sciences (NCATS))
3T3 cytotox: Cytotoxic Profiling in NIH 3T3 Cell Line of Diverse Libraries Using Quantitative High-Throughput Screening. 94,000 tested, 4.3% active. NIH 3T3 viability, CellTiter-Glo ATP luminescence, 48-72 h. Potency, µM (titrated, usually from 96.7 µM), inactives show at the top dose activity change, negative = cytotoxicity, usual class: inhibitors. AID 1345082, 2018; note: nearly all actives have a fitted effect of over 55% in size
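Cells were seeded at 400 per well, treated with pin-transferred compound, and kept 48 or 72 hr at 37 °C before CellTiter-Glo addition and luminescence imaging of cellular ATP.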
hNpr1 antagonist: Natriuretic polypeptide receptor (hNpr1) antagonism - Primary qHTS | Atrial natriuretic peptide receptor 1 (Homo sapiens), P16066 | HEK293 hNpr1 GloSensor cGMP, ANP-stimulated luminescence | Potency, µM (highest dose often 46.3 µM), without a hit: at the top dose activity change, negative = inhibition, most hits filed as inhibitors | 76,000 tested, 1.6% active | AID 1347048, 2019; calls by dose curve; note: nearly all actives have a fitted effect of over 60% in size
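Compound pre-incubated 30 min at room temperature on GloSensor-loaded HEK293 cells stably carrying hNpr1 and the pGS-40F cGMP biosensor. Stimulation uses hNppA at 0.1 nM final; luminescence is taken at baseline and 20 min post-agonist.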
Luciferase inh: Firefly luciferase inhibition profiling of diverse chemical library using quantitative high-throughput screening. Potency, µM (doses to about 115 µM), most hits filed as inhibitors. purified P. pyralis luciferase, luminescence, biochemical. 76,000 tested, 2.5% active. Luciferin 4-monooxygenase (Photinus pyralis), P08659. AID 1347043, 2019; note: nearly all actives have a fitted effect of over 65% in size
Target sequence (P08659 whole entry, looked up): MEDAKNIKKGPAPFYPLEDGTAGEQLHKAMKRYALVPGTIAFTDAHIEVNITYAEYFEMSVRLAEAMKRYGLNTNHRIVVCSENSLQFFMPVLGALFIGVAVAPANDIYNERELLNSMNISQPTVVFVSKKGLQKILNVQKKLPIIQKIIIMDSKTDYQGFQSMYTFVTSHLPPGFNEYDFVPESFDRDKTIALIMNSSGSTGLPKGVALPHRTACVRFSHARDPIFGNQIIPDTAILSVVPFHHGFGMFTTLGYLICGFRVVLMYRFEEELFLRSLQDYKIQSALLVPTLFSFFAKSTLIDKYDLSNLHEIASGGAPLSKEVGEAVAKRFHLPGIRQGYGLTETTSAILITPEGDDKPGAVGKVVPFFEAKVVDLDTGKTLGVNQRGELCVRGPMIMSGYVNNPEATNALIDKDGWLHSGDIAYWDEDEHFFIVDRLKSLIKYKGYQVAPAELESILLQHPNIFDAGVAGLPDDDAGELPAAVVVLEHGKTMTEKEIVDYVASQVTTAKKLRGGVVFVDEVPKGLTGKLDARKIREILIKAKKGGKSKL
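Biochemical qHTS: compound (6-point titration) added to 10uM D-luciferin plus 10uM ATP in Tris acetate pH 7.5 buffer with Mg, Tween-20 and BSA, then purified enzyme at 10nM; light output imaged.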
HEK cytotox: Cytotoxic Profiling in HEK 293 Cell Line of Diverse Libraries Using Quantitative High-Throughput Screening | HEK 293 viability, ATP luminescence (CellTiter-Glo), 48-72 h | Potency, µM (series often up to 115 µM), for the others: top-dose activity change, negative = cytotoxicity, actives largely listed as inhibitors | 94,000 tested, 6.6% active; note: nearly all actives have a fitted effect of over 60% in size
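Pintool-delivered compounds were incubated with HEK 293 cells (250 cells/well) at 37 degree Celsius for 48 or 72 hr. ATP-dependent luminescence (CellTiter-Glo) then reported remaining viable cells.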
Starred values were filed as active, the others as inactive; [ ] = another dose, or the depositor's remark. Sampled rows, rich in hits. Any-hit rate of the full collection: about 11%. Unless noted, calls come from the whole dose curve; as a rule, active = well fitted curve in the direction sought with a large enough effect; inconclusive = small, poorly fitted or top-dose-only effect, or another doubt; inactive = no such curve, though single readings can be large; an effect the other way counts as inactive or inconclusive. % is set by controls: 0 for no effect and ±100 for the full control effect; potency is the fitted concentration of half-maximal effect.

Screening CCOC(=O)N1CCC(N2CCc3nc(-c4ccc(Cl)cc4)[nH]c3C2)C1 (stereo not drawn) returned 3T3 cytotox inconclusive, hNpr1 antagonist -2%, Luciferase inh inactive and HEK cytotox inconclusive.
O=C(NCCCc1ccccc1)c1n[nH]c2c1CN(C(=O)c1cccc(Cl)c1)CC2 was read as 3T3 cytotox 35µM* and HEK cytotox inconclusive.
`CCN(Cc1ccccc1)C(=O)c1cc(-c2ccncc2)cn1Cc1ccc(C)cc1` gave 3T3 cytotox inconclusive, hNpr1 antagonist -13%, Luciferase inh inconclusive and HEK cytotox inconclusive.
`O=C1COc2ccc(NCc3cccs3)nc2CN1Cc1ccc(F)cc1` gave 3T3 cytotox inconclusive, hNpr1 antagonist inconclusive, Luciferase inh inactive and HEK cytotox inconclusive.
Screening O=C(CCC(F)(F)F)N1CCC(CCC(=O)N2CCC(Cc3ccccc3)CC2)CC1 returned 3T3 cytotox inconclusive, hNpr1 antagonist inconclusive, Luciferase inh inactive and HEK cytotox inconclusive.
CC(C)CNc1ccc2c(n1)C(C)(C(=O)NC1CC1)CN(Cc1ccccc1)C2 (stereo not drawn) was read as 3T3 cytotox inconclusive, hNpr1 antagonist -14%[70.6 µM], Luciferase inh inactive and HEK cytotox 63µM*.
Screening O=C(Cc1ccc(F)cc1)Nc1ccc2ncnc(N3CCCCC3)c2c1 returned 3T3 cytotox 35µM*, hNpr1 antagonist -16%, Luciferase inh inactive and HEK cytotox inconclusive.
Cc1cc(F)ccc1NC(=O)c1cc(-c2ccc[nH]2)n[nH]1 was read as 3T3 cytotox -18%, hNpr1 antagonist 1%, Luciferase inh 40µM* and HEK cytotox inconclusive.
COc1ccc(NC(=O)c2cnc3c(c2)N(C(=O)Cc2ccc(C(C)C)cc2)CCC3)cc1OC was read as 3T3 cytotox inconclusive, hNpr1 antagonist inconclusive, Luciferase inh inactive and HEK cytotox 32µM*.
COc1cccc(CNC(=O)c2cc(-c3ccsc3)nc3c2cnn3C)c1 was read as 3T3 cytotox 25µM* and HEK cytotox 56µM*.
Screening O=C1CCN(C(=O)COc2ccc(F)cc2)CCCC(c2nc(-c3ccccc3)no2)CCN1 (stereo not drawn) returned 3T3 cytotox inconclusive, hNpr1 antagonist 3%, Luciferase inh inactive and HEK cytotox inconclusive.
For O=C(c1ccccc1)N1CCn2c(nn(-c3ccc(F)cc3)c2=O)C1 the results were 3T3 cytotox -19%[138 µM], hNpr1 antagonist 2%[70.6 µM], Luciferase inh inactive and HEK cytotox 100µM*.
O=C(C1CCN(S(=O)(=O)c2cccc(C(F)(F)F)c2)CC1)N1CCC(c2ccccc2)CC1 was read as 3T3 cytotox inconclusive and HEK cytotox 22µM*.
`CC1=C[C@@H](CN2CCC(O)CC2)[C@H](C(C)C)C[C@H]1Cc1nnc(-c2ccc([N+](=O)[O-])cc2)o1` gave 3T3 cytotox inconclusive, hNpr1 antagonist -2%, Luciferase inh inactive and HEK cytotox inconclusive.
Screening O=C1CC2(CCN(Cc3ccc(F)cc3)CC2)Oc2ccccc21 returned 3T3 cytotox inconclusive, hNpr1 antagonist -1%[70.6 µM], Luciferase inh inactive and HEK cytotox 50µM*.
Screening O=c1[nH]c(C2CCCN(Cc3ccccc3)C2)nn1-c1ccccc1 (stereo not drawn) returned 3T3 cytotox 89µM*, hNpr1 antagonist 16%[70.6 µM], Luciferase inh inactive and HEK cytotox 100µM*.
Screening CCN1c2cc(C(=O)Nc3cccc(C)c3)ccc2C(=O)N2CCCC21 (stereo not drawn) returned 3T3 cytotox inconclusive, hNpr1 antagonist 6%, Luciferase inh inactive and HEK cytotox inconclusive.
Screening COc1ccc(CN2CCC3(C2)C(=NC2CCCCC2)NC(=O)N3c2cccnc2)cc1 (stereo not drawn) returned 3T3 cytotox 32µM* and HEK cytotox inactive.
Screening O=C(Cc1cn2ccsc2n1)NC1CC(c2nnc(CO)n2C2CC2)C1 (stereo not drawn) returned 3T3 cytotox 5%, hNpr1 antagonist 13%, Luciferase inh inactive and HEK cytotox -4%.
For CN(C)c1ccc(-c2nnc([C@H]3CCN(C4CCC4)C3)o2)cc1 the results were 3T3 cytotox 3%[138 µM], hNpr1 antagonist 1%[70.6 µM], Luciferase inh 71µM* and HEK cytotox -11%[172 µM].
For CCc1ccc(C(=O)N2CCC(N3C(=O)N(Cc4cccnc4)CC34CCOC4)CC2)cc1 (stereo not drawn) the results were 3T3 cytotox inconclusive and HEK cytotox inactive.
Screening CCOc1ccccc1-c1noc(-c2nc(C)no2)n1 returned 3T3 cytotox -10%, hNpr1 antagonist 6%, Luciferase inh inactive and HEK cytotox -17%.
Screening O=C1c2c(nc(COc3cccc(F)c3)n2Cc2ccccc2)NCCN1CC1CC1 returned 3T3 cytotox 89µM*, hNpr1 antagonist -3%[70.6 µM], Luciferase inh inactive and HEK cytotox 100µM*.
Screening COc1ccc(C(=O)N2CCC(N3C(=O)c4c(c(C)nn4-c4ccccc4)C3C(C)C)CC2)cc1 (stereo not drawn) returned 3T3 cytotox -27% and HEK cytotox -13%.
For COc1ccc2[nH]cc(CCNC(=O)C3Cn4cccc4C(=O)N3Cc3ccccc3)c2c1 (stereo not drawn) the results were 3T3 cytotox -21%, hNpr1 antagonist -13%, Luciferase inh inactive and HEK cytotox -14%.
CCOc1ccc(CC(=O)NCCn2ccn3nc(-c4cccc(OC)c4)cc3c2=O)cc1 was read as 3T3 cytotox inconclusive, hNpr1 antagonist -8%, Luciferase inh inconclusive and HEK cytotox inconclusive.
Cc1ccc(NC(=O)c2ccc3c(c2)N(C)C2CCCCCN2C3=O)cc1 (stereo not drawn) was read as 3T3 cytotox inconclusive, hNpr1 antagonist 3%, Luciferase inh inconclusive and HEK cytotox inconclusive.
For O=C(Cc1ccc(F)cc1)NC1CCN(c2cc(-c3ccccc3)[nH]n2)CC1 the results were 3T3 cytotox inconclusive, hNpr1 antagonist -28%, Luciferase inh inactive and HEK cytotox inconclusive.
`O=C(O)CCC(=O)N1Cc2ccccc2CC2(CCCN2CC2CCNCC2)C1` (stereo not drawn) gave 3T3 cytotox inactive and HEK cytotox -6%.
Cc1cccc(C(=O)N2CCC3(CC2)CC(CC(=O)N2CCOCC2)CCO3)c1 (stereo not drawn) was read as 3T3 cytotox -17%, hNpr1 antagonist -5%, Luciferase inh inactive and HEK cytotox -6%.
Screening O=C(C1CCCC1)N1CC2(CCN(Cc3cccnc3)C2)Cc2ccccc21 (stereo not drawn) returned 3T3 cytotox inconclusive and HEK cytotox 45µM*.
Screening COc1cccc(C(=O)NC2CCCN(Cc3ccc(-c4cc(C)cc(C)c4)cc3)C2)c1 (stereo not drawn) returned 3T3 cytotox 40µM* and HEK cytotox inconclusive.
CN(c1cc(=O)c2ccnc(-c3ccc(O)c(F)c3)c2o1)C1CCOCC1 was read as 3T3 cytotox 8.9µM*, hNpr1 antagonist -3%[70.6 µM], Luciferase inh inactive and HEK cytotox -19%[172 µM].
For O=C(c1ccoc1)N1CCC(O)(c2ccccc2)[C@H](N2CCCC2)C1 (stereo partly drawn) the results were 3T3 cytotox inconclusive, hNpr1 antagonist -2%, Luciferase inh inactive and HEK cytotox -17%.
